Bioassay records from PubChem.
A selection: hits, their analogues and other compounds. The true share with any hit is near 3%.
TRPM1 prom inh = inhibitors of MITF-dependent TRPM1 promoter reporter, primary screen, cell-based, SK-MEL-5, single point, luciferase; SK-MEL-5 TRPM1 promoter luciferase, 24 h; inhibition, % at 12.5 µM; 330,000 compounds, 0.83% hits;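 active means mean inhibition across replicates of 60% or more, whatever share of single replicates reaches that level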
PAX8 reporter = inhibitors of PAX8-driven TPO luciferase reporter, primary screen, RMG-I cells, single concentration | inhibition, % at 12.6 µM | 360,000 compounds, 1.2% hits | SteadyGlo, 24 h;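 active means mean replicate inhibition at least 60% with every replicate also reaching 60%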;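 further: luciferase light reporting Pax8 driven TPO promoter activity; plate controls were median of neutral control wells for no effect and mitoxantrone controls for full effect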
EWS-Fli block = EWS/Fli-driven NR0B1 reporter inhibitors, primary screen, A673 cells, NR0B1 luciferase, luminescence, MLPCN library | viability-normalised | inhibition, % at 12.6 µM | 350,000 compounds, 0.67% hits | AID 651661, 2012;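 active means mean inhibition of at least 50% after viability correction, with every replicate also passing that limit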;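 further: firefly luciferase signal divided by Alamar Blue viability fluorescence both relative to DMSO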
ABHD5-PLIN5 inh = ABHD5-PLIN5 interaction inhibitors, primary screen, cell lysate, split luciferase complementation, luminescence; Perilipin-5 (Homo sapiens) + 1-acylglycerol-3-phosphate O-acyltransferase ABHD5 (Homo …; Split G. princeps luciferase complementation, 4 h; 360,000 compounds, 0.78% hits; AID 602281, 2012; inhibition, % at 4 µM;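 active means inhibition above the mean inhibition across every tested compound plus 3 SD, cut at about 22% in these data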;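 further: 0% = DMSO only wells and the 100% control is not disclosed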
Target sequence (Q00G26 whole entry, looked up): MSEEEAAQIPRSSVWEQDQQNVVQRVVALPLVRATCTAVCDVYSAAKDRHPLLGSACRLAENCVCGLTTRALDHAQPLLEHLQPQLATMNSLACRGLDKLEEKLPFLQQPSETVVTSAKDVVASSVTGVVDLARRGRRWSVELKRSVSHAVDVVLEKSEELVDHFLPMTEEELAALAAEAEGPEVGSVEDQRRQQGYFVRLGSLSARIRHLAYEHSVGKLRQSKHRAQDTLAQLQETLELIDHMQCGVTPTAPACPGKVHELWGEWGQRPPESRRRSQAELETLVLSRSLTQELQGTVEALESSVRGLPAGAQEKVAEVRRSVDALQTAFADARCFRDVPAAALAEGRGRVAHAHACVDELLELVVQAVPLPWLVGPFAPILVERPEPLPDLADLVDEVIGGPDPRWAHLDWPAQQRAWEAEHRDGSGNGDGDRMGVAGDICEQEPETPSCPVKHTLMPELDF
Target sequence (Q8WTS1 whole entry, looked up): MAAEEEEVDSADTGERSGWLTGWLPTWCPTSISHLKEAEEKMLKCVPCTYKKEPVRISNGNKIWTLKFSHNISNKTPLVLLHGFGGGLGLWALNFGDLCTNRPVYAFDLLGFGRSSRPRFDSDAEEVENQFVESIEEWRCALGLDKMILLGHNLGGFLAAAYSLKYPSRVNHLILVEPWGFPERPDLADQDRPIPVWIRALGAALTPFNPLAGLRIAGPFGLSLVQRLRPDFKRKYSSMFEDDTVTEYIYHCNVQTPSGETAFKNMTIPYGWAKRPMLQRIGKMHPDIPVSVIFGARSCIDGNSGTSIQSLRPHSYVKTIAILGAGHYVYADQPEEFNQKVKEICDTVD
Shn3 3UTR inh = reduction of Shn3 3'UTR firefly luciferase signal, primary screen, Schnurri-3 inhibitor project, cell-based, Clone20 osteoblasts, set 2 | 360,000 compounds, 0.52% hits | inhibition, % at 12.5 µM | Clone20 osteoblast Shn3 3'UTR firefly luciferase, 24 h;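 active means mean inhibition of at least 75% with every replicate also reaching 75%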;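 further: 0% = median of neutral control wells and 100% = pilot-screen positive control compound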
Peg3 prom inh = Peg3 promoter-driven luciferase inhibitors, primary screen, cell-based, HeLa, luciferase luminescence; inhibition, % at 20 µM; HeLa PEG-Prom luciferase reporter, overnight; 360,000 compounds, 1.7% hits;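 active means inhibition of at least 50% at 20 µM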
Starred values were filed as active, the others as inactive; . = not tested or not shown; ! = not confirmed by another sample.

SMILES	TRPM1 prom inh	PAX8 reporter	EWS-Fli block	ABHD5-PLIN5 inh	Shn3 3UTR inh	Peg3 prom inh
CCCCC1CCC(C(=O)N(CC(C)C)c2c(N)n(CCCC)c(=O)[nH]c2=O)CC1 (stereo not given)	73.9*	9.4	0.0	-3.4	51.5	13.7
c1ccc(NCc2nc3ccccc3n2CCOc2ccccc2)cc1	-11.8	-18.3	.	3.2	-21.5	-71.1
O=C(COC(=O)c1ccc(F)c([N+](=O)[O-])c1)NC(=O)NCc1ccccc1	70.0*	3.3	8.6	-0.6	5.1	97.0*
O=C1NC(=O)C2(CCc3ccccc32)N1 (stereo not given)	-0.2	.	.	3.2	-22.4	10.6
O=C(c1ccco1)N1CCN(c2ccc([N+](=O)[O-])cn2)CC1	-4.0	-19.6	-25.7	-2.7	-5.5	-27.6
C[C@@H]1CN([C@@H](C)CO)C(=O)c2c(c3ccccc3n2C)-c2ccccc2CO[C@H]1CN(C)Cc1ccc(-c2ccccc2)cc1	.	.	-5.8	.	.	.
CCCNC(=O)Nc1ccc2c(c1)C(=O)N(C)[C@H]1CC[C@H](CC(=O)NCc3ccccc3)O[C@@H]1CO2	.	-9.4	3.9	.	.	.
CCCNC(=O)N(C)C[C@H]1Oc2ncc(C#CC3(O)CCCC3)cc2C(=O)N([C@@H](C)CO)C[C@H]1C	.	-21.2	-5.6	.	.	.
Cc1cccc(S(=O)(=O)c2c(N)n(Cc3ccco3)c3nc4ccccc4nc23)c1	13.7	.	.	6.0	18.6	23.2
COc1ccc(-c2ccc(C3[C@H]4CNC[C@@H]3N4C(=O)Nc3cccc(OC)c3)cc2)cc1 (stereo not given in full)	.	0.3	58.9*!	.	.	.
Cn1c(=N)n(CC(=O)c2ccc(Cl)c(Cl)c2)c2ccccc21	54.3	56.8	73.4*	4.4	27.2	80.8*
C[C@H]1CN([C@@H](C)CO)C(=O)c2cccc(NC(=O)Nc3cccc4ccccc34)c2O[C@@H]1CN(C)S(C)(=O)=O	.	8.6	4.2	.	.	.
COC(=O)c1c(NC(=O)c2nc3ccccc3s2)sc2c1CC(C)(C)NC2(C)C	77.3*	-2.6	-20.1	-2.9	71.7	104.5*
O=S(=O)(Cc1ccccc1)NCc1cccnc1	21.4	.	.	4.7	-18.6	8.0
COc1ccc(-c2c(-c3cc(OC)c(OC)c(OC)c3)noc2C)cn1	.	.	.	4.5	-2.3	-57.3
COc1ccc(C(=O)Oc2ccc3oc(=O)sc3c2)cc1	-7.3	.	.	23.1*	-8.3	-109.4
O=C(CSc1nc(-c2ccc(F)cc2)nc2c1Cc1ccccc1O2)Nc1cccc(C(=O)O)c1	12.6	13.4	19.2	13.0	-50.8	-7.5
NC1=NC[C@H](c2ccccc2)N1CCc1cc(C(F)(F)F)cc(C(F)(F)F)c1	33.9	-6.2	61.3*	8.5	20.7	97.8*
O=C(C[C@@H]1C[C@H]2c3cc(NS(=O)(=O)c4ccc(F)cc4)ccc3O[C@H]2[C@@H](CO)O1)NCc1ccc(-c2ccccc2)cc1	.	73.5*	-10.1	.	.	.
CC(C)NC(=O)N(C)C[C@H]1Oc2c(NS(=O)(=O)c3ccccc3)cccc2C(=O)N([C@H](C)CO)C[C@H]1C	.	-12.8	-9.3	.	.	.
CCC(=O)NC1=C(NC(C)c2ccccc2)C(=O)c2ccccc2C1=O (stereo not given)	30.3	.	.	-9.3	9.9	-6.0
CC(C)C[C@H]1CN([C@@H](CC(C)C)CN2CCCC2CN2C(=S)NC[C@@H]2Cc2ccc(O)cc2)C(=S)N1CC1CCCCC1 (stereo not given in full)	20.2	14.2	10.4	-8.5	49.1	71.6*
Cc1ccc(Cl)cc1NC(=O)c1cc2ccccc2cc1O	72.0*	77.5*	12.2	-3.4	73.3	2.3
CC(=NNC(=S)Nc1ccc(C)cc1)c1ccccn1	6.8	37.1	-18.0	-6.2	72.0	74.4*
CC(Sc1nnc(Cc2cccs2)n1C1CCCCC1)C(N)=O (stereo not given)	6.9	.	.	1.4	-16.4	8.0
SMILES	TRPM1 prom inh	PAX8 reporter	EWS-Fli block	ABHD5-PLIN5 inh	Shn3 3UTR inh	Peg3 prom inh
C[C@H]1CCCCO[C@@H](CN(C)C(=O)Nc2ccc(C(F)(F)F)cc2)[C@@H](C)CN([C@@H](C)CO)C(=O)c2cc(NS(=O)(=O)c3ccc(F)cc3)ccc2O1	.	-21.0	-7.2	.	.	.
COc1ccc(COc2cc(-c3cccc(OC)c3)nc3ccc(NC(=O)c4ccc(Cl)cc4)cc23)cc1	11.1	23.9	56.9*	-2.8	18.2	14.7
CC(=O)Nc1nc(C)c(-c2csc(Nc3cccc([N+](=O)[O-])c3)n2)s1	45.2	.	.	7.8	37.3	46.7
CCCCC1CCC(C(=O)N(CCCC)c2c(N)n(CCCC)c(=O)[nH]c2=O)CC1 (stereo not given)	91.1*	-1.1	5.5	-5.4	69.4	21.3
CO[C@H]1CN(C)C(=O)c2ccc(NS(=O)(=O)c3ccc(C)cc3)cc2OC[C@@H](C)N(C(=O)NC(C)C)C[C@H]1C	.	.	-1.0	.	.	.
Cc1ccc(/C=C2\CCC(C3CCCC3)C2=O)cc1 (stereo not given)	-15.9	-85.2	-54.0	3.8	-63.8	-264.9
COc1cc2sc(-c3ccccc3OC)c(-c3ccc(OCCN4CCCCC4)cc3)c2cc1OC	24.7	20.0	23.5	18.2	-11.1	89.4*
CCCNC(=O)C[C@@H]1C[C@H]2c3cc(NC(=O)C4CCOCC4)ccc3O[C@H]2[C@H](CO)O1	.	6.1	-1.2	.	.	.
C[C@H]1CCCCO[C@@H](CN(C)C(=O)c2ccncc2)[C@@H](C)CN([C@@H](C)CO)C(=O)c2cc(NS(C)(=O)=O)ccc2O1	.	.	-10.0	.	.	.
O=C(/C=C\c1ccccc1[N+](=O)[O-])Nc1ccccc1	-57.1	-135.6	-93.4	0.5	-54.2	-216.2
O=C1c2cccc3c([N+](=O)[O-])ccc(c23)C(=O)N1CCc1ccccn1	19.8	12.5	20.3	0.0	.	91.5*
CCc1c(O)nc(SCC(=O)Nc2ccccc2)n(-c2ccccc2C)c1=O	.	12.0	-5.4	11.3	-19.9	3.0
CC(C)(C)c1nnc(N/N=C/c2ccccc2)n(N)c1=O	-3.9	-28.4	.	-6.8	-36.0	-48.9
CCN1CCN(c2ccc(Nc3ccnc4ccccc34)cc2)CC1	64.1*	-1.3	-1.0	-1.8	-24.9	61.1*
CCCC(=O)NC1CCc2cc(OC)c(OC)c(OC)c2-c2ccc(OC)c(=O)cc21 (stereo not given)	49.0	77.7*	23.7	12.0	5.6	-20.2
COC(=O)c1ccccc1NC(=S)N(Cc1ccc2c(c1)OCO2)Cc1cc2ccc(OC)cc2[nH]c1=O	-3.1	-20.9	88.3*	1.5	-13.9	12.1
